For 7 compounds, Z-AUC, activity, negative = inhibition and Potency results are on record in PubChem BioAssay (NCATS).

Inconclusive results are not listed. The source made the active and inactive calls. Unless noted, calls come from the whole dose curve; as a rule, active = well fitted inhibition curve with a large enough effect; inconclusive = small, poorly fitted or top-dose-only effect; inactive = flat fitted curve, though single readings scatter.

Assay [1] is described as follows: qHTS drug screen for cell cycle checkpoint inhibitors in PARPi-resistant BRCA-mutant ovarian cancer cell lines. (AID 1963452; calls by dose curve). To be noted: PEO1/OlaR viability, CellTiter-Glo luminescence, 96 h, stronger effect = lower value. A digest of the protocol: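 PEO1, PEO4 and PEO1/OlaR ovarian cancer cells, 600 per well, exposed 96 h at 37C to a dilution series. Viability read by CellTiter-Glo luminescence, normalized to DMSO and empty wells; activity summarized as Z-AUC.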
A general note: In qHTS, concentration-response curves come from the screen itself.

Assay [2] in a line: qHTS profiling for inhibitors of Plasmodium falciparum proliferation (AID 504749).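 For activity, negative = inhibition: 0% = DMSO vehicle and full inhibition = artemisinin control.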 For all read-outs here: nearly all actives have a fitted effect of over 60% in size. Note: potency is the fitted concentration of half-maximal effect. Conditions: P. falciparum in erythrocytes, SYBR Green DNA, 72 h; for activity, negative = inhibition: at 28.7 µM (top of the series). A digest of the protocol: (§1)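 Three-day growth assay of blood-stage parasites in erythrocytes (0.3% parasitemia, 2.5% hematocrit) at 37 C, 5% CO2, quantified by SYBR Green DNA staining after overnight detergent lysis.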

The next assay has as its system 7G8. The description is as above. To be noted: P. falciparum in erythrocytes, SYBR Green DNA, 72 h; series mostly up to 28.7 µM. In outline:
as §1

In another assay the test system is AA1029. Described as above. Conditions: P. falciparum in erythrocytes, SYBR Green DNA, 72 h; series mostly up to 28.7 µM. A digest of the protocol: as §1
The test system of the next assay is AS120. Described as above. To be noted: P. falciparum in erythrocytes, SYBR Green DNA, 72 h; series mostly up to 28.7 µM. In outline:
as §1

Another assay deals with ATS189. The assay is described as above. To be noted: P. falciparum in erythrocytes, SYBR Green DNA, 72 h; series mostly up to 28.7 µM. A digest of the protocol:
as §1

The next assay has as its system ATS95. The assay is described as above. To be noted: P. falciparum in erythrocytes, SYBR Green DNA, 72 h; series mostly up to 28.7 µM. A digest of the protocol:
as §1

For the next assay, the system named is C2A. The description is as above. Conditions: P. falciparum in erythrocytes, SYBR Green DNA, 72 h; series mostly up to 28.7 µM. In outline:
as §1

The test system of another assay is CP185. The assay is described as above. Conditions: P. falciparum in erythrocytes, SYBR Green DNA, 72 h; series mostly up to 28.7 µM. In outline: as §1
In another assay the test system is CP191. The assay is described as above. To be noted: P. falciparum in erythrocytes, SYBR Green DNA, 72 h; series mostly up to 28.7 µM. In outline: as §1
The next assay concerns CP192. The assay is described as above. To be noted: P. falciparum in erythrocytes, SYBR Green DNA, 72 h; series mostly up to 28.7 µM. A digest of the protocol:
as §1

The next assay deals with CP194. The assay is described as above. To be noted: P. falciparum in erythrocytes, SYBR Green DNA, 72 h; series mostly up to 28.7 µM. In outline:
as §1

The next assay concerns CP201. The description is as above. To be noted: P. falciparum in erythrocytes, SYBR Green DNA, 72 h; series mostly up to 28.7 µM. In outline:
as §1

The next assay concerns CP211. The assay is described as above. Conditions: P. falciparum in erythrocytes, SYBR Green DNA, 72 h; series mostly up to 28.7 µM. In outline:
as §1

In the next assay the test system is CP217. Described as above. To be noted: P. falciparum in erythrocytes, SYBR Green DNA, 72 h; series mostly up to 28.7 µM. A digest of the protocol:
as §1

A further assay deals with 3D7. The description is as above. Conditions: P. falciparum in erythrocytes, SYBR Green DNA, 72 h; series mostly up to 28.7 µM. In outline: as §1
For another assay, the system named is CP203. Described as above. To be noted: P. falciparum in erythrocytes, SYBR Green DNA, 72 h; series mostly up to 28.7 µM. In outline: as §1
The next assay has as its system CP215. The description is as above. To be noted: P. falciparum in erythrocytes, SYBR Green DNA, 72 h; series mostly up to 28.7 µM. A digest of the protocol: as §1
Setting [3] is: measured here: PEO1 parental Z-AUC.

For `CNC[C@H](O)c1ccc(O)c(O)c1`, the figures for the Z-AUC in [1], in assay [1] (setting [3]) and in assay [1] (measured here: PEO4 Z-AUC) were 0.904 (inactive), 1.34 and 1.03, respectively. Also, the activity, negative = inhibition in [2] (parasite line A) was -8.23% (inactive); in assay [2] (parasite line B) it was 3.15% (inactive). Besides, the Potency result in the assay on 7G8, in the assay with AA1029, with AS120, in the assay with ATS189, in the assay with ATS95 and in the assay on C2A was “inactive” in each case. Moreover, the Potency entry with CP185, with CP191, with CP192, in the assay on CP194, with CP201 and in the assay on CP211 was “inactive” each time. In addition, the Potency entry in the assay on CP217 was “inactive”.
For `O=C1c2ccccc2-c2n[nH]c3cccc1c23`, the Z-AUC was 0.0207 (inactive) in [1], -0.118 in [1] (setting [3]) and 0.208 in assay [1] (measured here: PEO4 Z-AUC). The figures for the activity, negative = inhibition in assay [2] (parasite line A) and in [2] (parasite line B) were -18.5% (inactive) and -1.75% (inactive), respectively. Besides, the Potency result in the assay with 3D7, with AA1029, in the assay with AS120, in the assay on ATS189, in the assay with ATS95 and in the assay on C2A was “inactive” throughout. The Potency result in the assay on CP185, with CP191, in the assay with CP192, in the assay with CP194, in the assay on CP201 and with CP203 was “inactive” throughout. Also, the Potency entry in the assay on CP211 and with CP217 was “inactive” throughout.
In the case of `Cc1nc(Nc2ncc(C(=O)Nc3c(C)cccc3Cl)s2)cc(N2CCN(CCO)CC2)n1`, the Z-AUC is -3.38 (inactive) in assay [1], -2.38 in assay [1] (setting [3]) and -0.444 in assay [1] (measured here: PEO4 Z-AUC). The activity, negative = inhibition in assay [2] (parasite line B) was -17.2% (inactive). Besides, the figures for the Potency with 7G8 and in the assay on AS120 were 5620 nM (active) and 12600 nM (active), respectively. Further, the Potency entry in the assay with CP192 and in the assay with CP201 was “inactive” in each case.
Regarding `Cc1ccc(C)c(OCCCC(C)(C)C(=O)O)c1`, the figures for the Z-AUC in assay [1], in assay [1] (setting [3]) and in assay [1] (measured here: PEO4 Z-AUC) were 1.52 (inactive), 1.37 and 1.5, respectively. In addition, the activity, negative = inhibition in assay [2] (parasite line A) was 19.7% (inactive); in assay [2] (parasite line B), 9.1% (inactive). The Potency result in the assay with 3D7, in the assay on 7G8, in the assay with AA1029, in the assay on AS120, in the assay with ATS189 and with ATS95 was “inactive” throughout. Further, the Potency entry with C2A, in the assay with CP185, in the assay on CP191, with CP192, with CP194 and with CP201 was “inactive” throughout. Further, the Potency entry in the assay with CP203, in the assay on CP211, with CP215 and in the assay with CP217 was “inactive” in each case.
Turning to `CC(C)c1ccc2oc3nc(N)c(C(=O)O)cc3c(=O)c2c1`, the results for the Z-AUC in [1], in [1] (setting [3]) and in assay [1] (measured here: PEO4 Z-AUC) were -0.387 (inactive), 0.341 and 0.263, respectively. Besides, the activity, negative = inhibition in [2] (parasite line A) is -29.9% (inactive); in assay [2] (parasite line B), -11.5% (inactive). Also, the Potency result in the assay with 3D7, in the assay on ATS189, in the assay with ATS95, in the assay with C2A, in the assay with CP185 and in the assay with CP192 was “inactive” throughout. Moreover, the Potency entry in the assay with CP194, in the assay with CP201, with CP211 and with CP215 was “inactive” in each case.
Turning to `CCc1nc(N)nc(N)c1-c1ccc(Cl)cc1`, the Z-AUC in assay [1] is -0.192 (inactive); in assay [1] (setting [3]), -0.422; in [1] (measured here: PEO4 Z-AUC), -0.843. Moreover, the Potency was 50.1 nM (active) in assay [2] (parasite line A), 3160 nM (active) in assay [2] (parasite line B), 79.4 nM (active) with 3D7 and 10000 nM (active) in the assay on 7G8. Besides, the Potency result in the assay with AA1029, in the assay with ATS189, with ATS95, in the assay with C2A, in the assay with CP185 and in the assay on CP192 was “inactive” each time. The Potency entry with CP194 and in the assay on CP201 was “inactive” throughout.
As to `CCN(CCO)CCCC(C)Nc1ccnc2cc(Cl)ccc12` (stereo unspecified), the values for the Z-AUC in assay [1], in [1] (setting [3]) and in assay [1] (measured here: PEO4 Z-AUC) were 1.8 (inactive), 1.41 and 1.84, respectively. Besides, the values for the Potency (in [2] (parasite line A); in assay [2] (parasite line B); in the assay with 3D7) were 708 nM (active), 1000 nM (active) and 562 nM (active), respectively. Moreover, the Potency entry in the assay on AA1029, in the assay on AS120, in the assay with ATS189, with ATS95, with C2A and in the assay with CP185 was “inactive” throughout. The Potency entry with CP191, with CP192, in the assay with CP194, in the assay on CP201, in the assay on CP203 and with CP211 was “inactive” throughout. In addition, the Potency result in the assay on CP215 and in the assay with CP217 was “inactive” throughout.
